Measurements as given in PubChem BioAssay (EPA / NIEHS).
Calls of active or inactive are those of the source. Rule for the calls: active = hit-call score of the fitted dose curve at least 0.9, where 1 is the maximum; inactive = score below 0.9.

Columns and labels:
[1] = read-out: Plasminogen activator inhibitor-1 (PAI1), SERPINE1 (gene 5054); assay: BSK_hDFCGF_PAI1: BioMAP Diversity Plus: hDFCGF Assay for Plasminogen activator inhibitor-1 (PAI1) Biomarker Activity (AID 2283066); conditions: primary human foreskin fibroblasts; actives raise or lower the signal
How it was run: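 PAI-1 levels in human dermal foreskin fibroblasts were quantified by ELISA 24 h after dosing, with gain or loss analysed against DMSO. Overt cytotoxicity was checked by sulforhodamine B total-protein staining in parallel cultures.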

[2] = read-out: Interferon-gamma inducible Protein 10 (IP10), CXCL10 (gene 3627); assay: BSK_KF3CT_IP10: BioMAP Diversity Plus: KF3CT Assay for Interferon-gamma inducible Protein 10 (IP10) Biomarker Activity (AID 2283068); conditions: primary human keratinocytes with fibroblasts; actives raise or lower the signal
How it was run: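 Signal is secreted/surface IP-10 by ELISA in a human primary skin co-culture of keratinocytes and foreskin fibroblasts, taken 24 h post-dosing; DMSO served as negative control.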

[3] = BSK_KF3CT_SRB: Viability Assessment in the BioMAP Diversity Plus: KF3CT Assay (AID 2283069); conditions: primary human keratinocytes with fibroblasts;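 note: fitted for both signal gain and loss against DMSO baseline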
How it was run: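 Overt cytotoxicity is assessed as total protein by sulforhodamine B staining in parallel human skin co-cultures at 24 h after dosing. DMSO serves as negative control and baseline.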

[4] = read-out: Interleukin-1 alpha (IL1a), IL1A (gene 3552); assay: BSK_KF3CT_IL1a: BioMAP Diversity Plus: KF3CT Assay for Interleukin-1 alpha (IL1a) Biomarker Activity (AID 2283070); conditions: primary human keratinocytes with fibroblasts; actives raise or lower the signal
How it was run: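 Readout is IL-1a level by ELISA, compared bidirectionally with DMSO as baseline. Cells: human keratinocytes co-cultured with foreskin fibroblasts, harvested 24 h post-dose.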

[5] = read-out: TIMP metallopeptidase inhibitor 2 (TIMP2), TIMP2 (gene 7077); assay: BSK_KF3CT_TIMP2: BioMAP Diversity Plus: KF3CT Assay for TIMP metallopeptidase inhibitor 2 (TIMP2) Biomarker Activity (AID 2283071); conditions: primary human keratinocytes with fibroblasts; actives raise or lower the signal
How it was run: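 TIMP-2 measured by ELISA at 24 h in human keratinocyte/fibroblast primary co-cultures exposed to chemicals. Both increases and decreases were fitted against DMSO. Parallel cultures were stained with SRB for total protein as an overt-cytotoxicity check.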

[6] = read-out: Transforming growth factor beta 1 (TGFb1), TGFB1 (gene 7040); assay: BSK_KF3CT_TGFb1: BioMAP Diversity Plus: KF3CT Assay for Transforming growth factor beta 1 (TGFb1) Biomarker Activity (AID 2283072); conditions: primary human keratinocytes with fibroblasts; actives raise or lower the signal
How it was run: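 ELISA quantifies TGF-b1 at 24 h post-dose in a primary human skin co-culture of keratinocytes and fibroblasts, with gain or loss judged against DMSO. Parallel SRB total-protein staining flags overt cytotoxicity.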

[7] = read-out: C-C motif chemokine 2 (Homo sapiens) (UniProt P13500); assay: BSK_KF3CT_MCP1: BioMAP Diversity Plus: KF3CT Assay for Monocyte Chemoattractant Protein 1 (MCP1/CCL2) Biomarker Activity (AID 2283073); conditions: primary human keratinocytes with fibroblasts; actives raise or lower the signal
How it was run: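 Human keratinocyte–foreskin fibroblast co-culture; MCP-1 measured by ELISA 24 h after dosing. Bidirectional fit vs DMSO; cytotoxicity tracked by SRB total protein in parallel cultures.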

[8] = read-out: Matrix Metallopeptidase 9 (MMP9), MMP9 (gene 4318); assay: BSK_KF3CT_MMP9: BioMAP Diversity Plus: KF3CT Assay for Matrix Metallopeptidase 9 (MMP9) Biomarker Activity (AID 2283074); conditions: primary human keratinocytes with fibroblasts; actives raise or lower the signal;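 for AC50: MMP9 protein level quantified by ELISA in the co-culture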
How it was run: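 Values come from bidirectional fitting relative to DMSO of MMP-9 levels, which were measured by ELISA. Measurements were taken 24 h after chemical dosing of a keratinocyte and foreskin fibroblast co-culture.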

[9] = read-out: urokinase plasminogen activator (uPA), PLAU (gene 5328); assay: BSK_KF3CT_uPA: BioMAP Diversity Plus: KF3CT Assay for urokinase plasminogen activator (uPA) Biomarker Activity (AID 2283075); conditions: primary human keratinocytes with fibroblasts; actives raise or lower the signal
How it was run: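 Values derive from bidirectional fitting against DMSO controls. Keratinocyte/foreskin fibroblast co-cultures received chemical; 24 h later uPA was detected by ELISA, with SRB total-protein staining in parallel wells for overt cytotoxicity.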

CD40, CD40 (gene 958) = assay: BSK_LPS_CD40: BioMAP Diversity Plus: LPS Assay for CD40 Biomarker Activity (AID 2283076); conditions: primary human HUVEC with PBMC; actives raise or lower the signal
How it was run: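 HUVEC plus PBMC co-culture stimulated with LPS; CD40 quantified by ELISA 24 h after compound dosing. Fitting was bidirectional relative to DMSO. SRB staining of parallel cultures flagged overt cytotoxicity.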

[10] = read-out: E-selectin (Homo sapiens) (UniProt P16581); assay: BSK_LPS_Eselectin: BioMAP Diversity Plus: LPS Assay for Eselectin Biomarker Activity (AID 2283077); conditions: primary human HUVEC with PBMC; actives raise or lower the signal
How it was run: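 Human umbilical vein endothelial cells co-cultured with PBMC under LPS stimulation; cell-surface E-selectin measured by ELISA 24 h after dosing. Change in either direction versus DMSO, with SRB total-protein staining in parallel cultures for cytotoxicity.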

[11] = BSK_LPS_SRB: Viability Assessment in the BioMAP Diversity Plus: LPS Assay (AID 2283079); conditions: primary human HUVEC with PBMC;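 note: total protein by sulforhodamine B absorbance as a cytotoxicity measure; measured one day after compound addition; fitted in both directions against DMSO so loss or gain of signal counts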
How it was run: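 Co-culture of human umbilical vein endothelial cells and PBMC, read 24 h after dosing. Total protein by 0.1% SRB staining after 10% TCA fixation, absorbance at 560 nm; bidirectional fit against DMSO.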

[12] = read-out: Interleukin-1 alpha (IL1a), IL1A (gene 3552); assay: BSK_LPS_IL1a: BioMAP Diversity Plus: LPS Assay for Interleukin-1 alpha (IL1a) Biomarker Activity (AID 2283080); conditions: primary human HUVEC with PBMC; actives raise or lower the signal
How it was run: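 Human umbilical vein endothelial cells co-cultured with PBMC and stimulated with LPS; IL-1a measured by ELISA 24 h after dosing. Bidirectional fitting against DMSO; cytotoxicity checked by SRB staining in parallel cultures.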

[13] = read-out: Monocyte Chemoattractant Protein-1 (MCP1), CCL2 (gene 6347); assay: BSK_LPS_MCP1: BioMAP Diversity Plus: LPS Assay for Monocyte Chemoattractant Protein-1 (MCP1) Biomarker Activity (AID 2283081); conditions: primary human HUVEC with PBMC; actives raise or lower the signal;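 for AC50: secreted MCP-1 protein quantified by ELISA in culture supernatant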
How it was run: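 Human umbilical vein endothelial cells co-cultured with PBMC, LPS-stimulated; secreted MCP-1 measured by ELISA 24 h after compound addition. Bidirectional curve fitting against DMSO baseline; SRB total-protein staining in parallel cultures for cytotoxicity.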

[14] = BSK_LPS_PGE2: BioMAP Diversity Plus: LPS Assay for Prostaglandin E2 (PGE2) Biomarker Activity (AID 2283082); conditions: primary human HUVEC with PBMC; actives raise or lower the signal;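 for AC50: secreted prostaglandin E2 measured by ELISA in LPS-stimulated co-culture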
How it was run: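 PGE2 release measured by ELISA in an LPS-activated co-culture of human umbilical vein endothelial cells and peripheral blood mononuclear cells, read at 24 h post-dosing. DMSO served as baseline for bidirectional curve fitting.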

[15] = read-out: Macrophage colony-stimulating factor (MCSF), CSF1 (gene 1435); assay: BSK_LPS_MCSF: BioMAP Diversity Plus: LPS Assay for Macrophage colony-stimulating factor (MCSF) Biomarker Activity (AID 2283083); conditions: primary human HUVEC with PBMC; actives raise or lower the signal
How it was run: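 HUVEC–PBMC co-culture, M-CSF measured by ELISA 24 h after chemical dosing. Fitted in both directions relative to DMSO as negative control; overt cytotoxicity assessed by SRB total-protein staining in parallel cultures.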

[16] = read-out: Tissue Factor, F3 (gene 2152); assay: BSK_LPS_TissueFactor: BioMAP Diversity Plus: LPS Assay for Tissue Factor Biomarker Activity (AID 2283084); conditions: primary human HUVEC with PBMC; actives raise or lower the signal
How it was run: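 Human umbilical vein endothelial cells co-cultured with PBMC were dosed with compound. Cell-surface CD142 was measured by ELISA 24 h later. Activity was fitted bidirectionally against DMSO, with SRB total-protein staining in parallel cultures for cytotoxicity.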

[17] = read-out: Tumor necrosis factor (Homo sapiens) (UniProt P01375); assay: BSK_LPS_TNFa: BioMAP Diversity Plus: LPS Assay for Tumour Necrosis Factor alpha (TNFa) Biomarker Activity (AID 2283085); conditions: primary human HUVEC with PBMC; actives raise or lower the signal;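 for AC50: TNFa protein level quantified by ELISA in the co-culture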
How it was run: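 TNFa was quantified by ELISA in LPS-activated co-cultures of human endothelial cells and PBMC, 24 h post-dosing. Both increases and decreases versus DMSO were fitted.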

[18] = read-out: Interleukin-8 (IL8), CXCL8 (gene 3576); assay: BSK_LPS_IL8: BioMAP Diversity Plus: LPS Assay for Interleukin-8 (IL8) Biomarker Activity (AID 2283078); conditions: primary human HUVEC with PBMC; actives raise or lower the signal
How it was run: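 Human umbilical vein endothelial cells co-cultured with PBMC, LPS-stimulated, exposed to compound for 24 h. IL-8 quantified by ELISA; fitted in both directions against DMSO, with SRB total-protein staining of parallel cultures for cytotoxicity.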

Measured: AC50

Sequence of E-selectin (Homo sapiens) (P16581 whole entry, looked up): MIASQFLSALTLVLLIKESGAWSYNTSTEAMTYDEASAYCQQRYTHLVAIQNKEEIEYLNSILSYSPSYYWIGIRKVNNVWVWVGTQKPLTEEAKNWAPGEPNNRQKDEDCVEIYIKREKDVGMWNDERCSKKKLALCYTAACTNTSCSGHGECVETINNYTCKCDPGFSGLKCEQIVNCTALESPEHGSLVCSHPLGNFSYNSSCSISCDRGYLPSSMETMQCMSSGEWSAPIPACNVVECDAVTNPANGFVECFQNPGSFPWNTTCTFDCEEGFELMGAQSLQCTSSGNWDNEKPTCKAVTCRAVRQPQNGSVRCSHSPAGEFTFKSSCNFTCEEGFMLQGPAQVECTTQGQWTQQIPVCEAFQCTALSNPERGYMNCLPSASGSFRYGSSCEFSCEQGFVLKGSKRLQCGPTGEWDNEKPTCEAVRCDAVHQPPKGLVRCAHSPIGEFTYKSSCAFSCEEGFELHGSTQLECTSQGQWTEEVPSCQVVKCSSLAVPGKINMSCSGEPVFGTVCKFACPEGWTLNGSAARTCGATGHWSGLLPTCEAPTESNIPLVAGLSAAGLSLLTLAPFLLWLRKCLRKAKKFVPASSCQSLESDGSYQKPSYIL
Sequence of Tumor necrosis factor (Homo sapiens) (P01375 whole entry, looked up): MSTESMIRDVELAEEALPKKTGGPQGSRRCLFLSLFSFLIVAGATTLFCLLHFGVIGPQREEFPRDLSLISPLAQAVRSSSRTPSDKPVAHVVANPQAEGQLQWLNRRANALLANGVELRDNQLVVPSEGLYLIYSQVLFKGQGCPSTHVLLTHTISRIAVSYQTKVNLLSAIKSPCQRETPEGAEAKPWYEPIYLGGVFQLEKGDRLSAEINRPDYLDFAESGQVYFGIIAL

CCCCCCCCCCCCc1ccccc1
active: CD40, CD40 (gene 958) 30.7 µM
not listed: [18]
inactive: all other assays above

CCCN(C1CCN(C(=O)C2CCNCC2)CC1)[C@@H]1CCc2ccc(OC)cc2C1
not listed: [14] | [18]
inactive: all other assays above

Cc1ccc(C)c(O)c1
active: [14] 9.83 µM | [17] 0.796 µM
not listed: [12] | [18]
inactive: all other assays above

CCCCC(CC)COC(=O)c1ccc(C(=O)OCC(CC)CCCC)cc1 (stereo not drawn)
not listed: [12] | [14] | [18]
inactive: all other assays above

C[C@](N)(Cc1ccc(O)c(O)c1)C(=O)O
not listed: [5] | [18]
inactive: all other assays above

CCCCCCCCO
not listed: [18]
inactive: all other assays above

COC(=O)CC(=O)OC
not listed: [12] | [14] | [18]
inactive: all other assays above

CCC(C)(C)C(=O)O[C@H]1C[C@@H](C)C=C2C=C[C@H](C)[C@H](CC[C@@H]3C[C@@H](O)CC(=O)O3)[C@H]21
active: [1] 23.4 µM | [2] 34.3 µM | [3] 34.8 µM | [4] 34.9 µM | [5] 30.8 µM | [6] 31.4 µM | [7] 36.9 µM | [8] 31.6 µM | [9] 31.2 µM | CD40, CD40 (gene 958) 6.52 µM | [10] 0.168 µM | [11] 4.75 µM | [13] 30.5 µM | [15] 35 µM | [17] 0.363 µM
inactive: [18] | [16]

CC(C)CCCCCCCOC(=O)CCCCC(=O)OCCCCCCCC(C)C
not listed: [18]
inactive: all other assays above

CN(C)c1ccc(N=NS(=O)(=O)O)cc1
active: [16] 5.8 µM
not listed: [12] | [14]
inactive: all other assays above

O=C(O)c1cccc(Oc2ccccc2)c1
not listed: [12] | [18]
inactive: all other assays above

Fc1ccccc1[C@@H](F)COC1CCC(Nc2ncnc3[nH]ncc23)CC1 (stereo partly drawn)
active: CD40, CD40 (gene 958) 15.4 µM | [10] 29 µM | [11] 29.2 µM | [13] 30.3 µM | [15] 20 µM
not listed: [12] | [14] | [18]
inactive: all other assays above

Clc1nc(Cl)c(Cl)c(Cl)c1Cl
active: CD40, CD40 (gene 958) 30.4 µM | [10] 30.9 µM | [13] 32.1 µM | [14] 15.1 µM | [15] 32.2 µM | [16] 33.1 µM | [17] 31.7 µM
not listed: [12] | [18]
inactive: all other assays above

O=C1CCC(N2C(=O)c3ccccc3C2=O)C(=O)N1 (stereo not drawn)
not listed: [14] | [18]
inactive: all other assays above

CNS(=O)(=O)c1cc(C(=O)N2CCC(CCN3C4CCC3CC(n3c(C)nc5ccccc53)C4)(c3cccc(F)c3)CC2)c(Cl)cc1F (stereo not drawn)
active: [1] 20 µM | [6] 32.4 µM | [8] 20 µM | CD40, CD40 (gene 958) 20 µM | [11] 17.4 µM | [12] 23.5 µM | [13] 24.2 µM | [15] 18.3 µM
not listed: [18]
inactive: all other assays above

Nc1ccc(Nc2ccccc2)cc1
active: [8] 3.97 µM | CD40, CD40 (gene 958) 3.97 µM | [10] 12.9 µM | [13] 8.02 µM | [15] 8.31 µM | [17] 20 µM
not listed: [12] | [14] | [18]
inactive: all other assays above

CCOc1cccc(-n2cc(C(=O)N3CCN(c4cc(C(=O)O)c5ccccc5c4)CC3)nc2-c2ccc(C)cc2)c1
active: [1] 6.1 µM | [2] 29.2 µM | [3] 21.3 µM | [4] 30.1 µM | [5] 14.7 µM | [6] 14.4 µM | [7] 19.2 µM | [8] 19.7 µM | [9] 31.2 µM | CD40, CD40 (gene 958) 14.2 µM | [10] 31.3 µM | [11] 13.7 µM | [12] 19.2 µM | [13] 30.7 µM | [15] 23.2 µM | [16] 19.2 µM | [17] 20.9 µM

Cc1ccc(O)cc1
not listed: [14] | [18]
inactive: all other assays above

Nc1cccc(N)c1
not listed: [14] | [18]
inactive: all other assays above
